Compound activity from PubChem BioAssay.
The sample as a whole holds a higher share of hits than the screen did.
Tb PYK inh: blocks Trypanosoma brucei pyruvate kinase; TbPYK enzyme, Kinase-Glo Plus ATP luminescence, 45 min; 410,000 compounds, 0.12% hits; Potency, µM (titrated, usually from 76.8 µM), without a hit: at the highest dose activity, negative = inhibition, usual class: inhibitors; Q57TT1; note: potency is the fitted concentration of half-maximal effect; % is set by controls: 0 for no effect and ±100 for the full control effect; nearly all actives have a fitted effect of over 50% in size
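Readout: single end-point luminescence (Kinase-Glo Plus, 10 min). Reaction conditions were TbPYK/substrate plus 130 uM ADP, 45 min at RT, pH 7.2 TEA buffer. No-enzyme wells served as controls, and data were normalized before concentration-response fitting.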
LmPK inhibitor: LmPK (Leishmania mexicana) enzyme inhibition | AID 1721 | purified LmPK, Kinase-Glo ATP luminescence, 1 h | 290,000 compounds, 0.37% hits | Potency, µM (highest dose often 57.5 µM), for the others: at the highest dose activity change, negative = inhibition, actives largely listed as inhibitors; note: potency is the fitted concentration of half-maximal effect; % is set by controls: 0 for no effect and ±100 for the full control effect
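ATP generated from ADP (0.1 mM) and PEP (0.5 mM) by 0.1 nM LmPK over 1 h at room temperature (pH 7.2 imidazole buffer) was detected by coupled luciferase luminescence. Values were normalized to uninhibited and no-enzyme wells.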
RE007 growth inh: less growth of the S. pombe RE007 Vpr strain; S. pombe RE007 Vpr strain, BacTiter-Glo ATP luminescence, 24 h; Potency, µM (titrated, usually from 92.2 µM), without a hit: top-dose activity change, negative = less growth, usual class: inhibitors; 360,000 compounds, 0.21% hits; active = well fitted falling curve with a large enough effect; note: potency is the fitted concentration of half-maximal effect; % is set by controls: 0 for no effect and ±100 for the full control effect; nearly all actives have a fitted effect of over 50% in size
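Fission yeast RE007 carrying one integrated HIV-1 vpr copy, seeded at OD 0.01 in PMG+AL medium with 23 nL pinned compound. Grown 24 h at 30 degrees; viability read by BacTiter-Glo luminescence after 5 min.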
CHX counter: counter-screen for Shiga toxin inhibitors: cycloheximide protein synthesis inhibition; cell reporter, cycloheximide protein synthesis inhibition counterscreen; max response, %; 300,000 compounds, 12% hits; AID 2314; in the data active = max response mostly above about 13%, no sharp cut-off; inactive = mostly below about 14%; note: read at 38.3 µM for the half of the compounds with a filed dose; 0% is about no effect
Shiga toxin inh: Shiga toxin inhibition; inhibition, % at 38.7 µM; AID 2315; 290,000 compounds, 9.2% hits; Vero cells, Shiga toxin protein synthesis inhibition reporter; in the data active = inhibition mostly above about 28%, no sharp cut-off; inactive = mostly below about 43%; note: 0% is about no effect
Giardia FBPA inh: inhibitors of Giardia lamblia fructose-1,6-bisphosphate aldolase; Potency, µM (titrated, usually from 59.6 µM), inactives show at the highest dose activity, negative = inhibition, most hits filed as inhibitors; AID 2451; purified Giardia FBPA; 290,000 compounds, 0.71% hits; A8B2U2; note: potency is the fitted concentration of half-maximal effect; % is set by controls: 0 for no effect and ±100 for the full control effect; nearly all actives have a fitted effect of over 55% in size
Target sequence (A8B2U2 whole entry, looked up): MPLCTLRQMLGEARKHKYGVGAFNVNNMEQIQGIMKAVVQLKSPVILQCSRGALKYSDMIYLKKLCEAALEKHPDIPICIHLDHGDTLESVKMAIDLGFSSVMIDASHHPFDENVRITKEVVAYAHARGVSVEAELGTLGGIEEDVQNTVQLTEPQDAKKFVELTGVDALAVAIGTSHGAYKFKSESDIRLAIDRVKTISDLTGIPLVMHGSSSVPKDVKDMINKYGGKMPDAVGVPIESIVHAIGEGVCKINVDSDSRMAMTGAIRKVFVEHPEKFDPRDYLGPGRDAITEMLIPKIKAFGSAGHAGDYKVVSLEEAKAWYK
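40 nM FBPA preincubated 10 min at RT with compound (up to 57.5 uM final), then substrate plus GAPDH/TPI/NAD/arsenate coupling and diaphorase/resazurin added. Fluorescence read after 20 min at RT, 525/598 nm.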
Numbers without * were called inactive; [ ] = dose if it differs, or a comment. Unless noted, calls come from the whole dose curve; as a rule, active = well fitted curve in the direction sought with a large enough effect; inconclusive = small, poorly fitted or top-dose-only effect, or another doubt; inactive = no such curve, though single readings can be large; an effect the other way counts as inactive or inconclusive.

Screening CCCCN(CCCNC(=O)CN1C(=O)COc2ccc(S(=O)(=O)N3CCC(C)CC3)cc21)Cc1ccccc1 returned Tb PYK inh 0%, LmPK inhibitor 7%, RE007 growth inh -5%, CHX counter -4, Shiga toxin inh -11 and Giardia FBPA inh -7%.
`COC(=O)c1ccc(OCC(=O)c2cccc(OC)c2)cc1` gave Tb PYK inh 0%, LmPK inhibitor 3%, RE007 growth inh 22%, CHX counter 43*, Shiga toxin inh 65* and Giardia FBPA inh -11%.
`Cc1ccccc1C(=O)Oc1cccc2c(O)cccc12` gave Tb PYK inh -11%, LmPK inhibitor 6%, RE007 growth inh inconclusive, CHX counter 9, Shiga toxin inh 12 and Giardia FBPA inh -4%.
Screening O=C(Nc1ccc2c(c1)nc1n2CCSC1)c1ccco1 returned Tb PYK inh -5%, LmPK inhibitor -28%, RE007 growth inh -6%, CHX counter 12, Shiga toxin inh 34 and Giardia FBPA inh -21%.
For CCOC(=O)N1CCN(C(=O)c2ccc(CS(=O)c3ccccc3)o2)CC1 (stereo unspecified) the results were Tb PYK inh -5%, LmPK inhibitor -3%, RE007 growth inh 2%, CHX counter -2 and Shiga toxin inh -8.
Screening O=C(C[C@H]1C/C=C\CCC(=O)O[C@@H](c2ccccc2)CNC1=O)NCCO returned Tb PYK inh 1% and RE007 growth inh -1%.
`CCN(CC)S(=O)(=O)c1cccc(C(=O)N/N=C/c2cccc(O)c2O)c1` gave Tb PYK inh -11%, LmPK inhibitor -2%, RE007 growth inh -17%, CHX counter 53*, Shiga toxin inh 77* and Giardia FBPA inh inconclusive.
Cc1ccccc1/C=N/NC(=O)c1cccnc1 was read as Tb PYK inh 2%, LmPK inhibitor -1%, RE007 growth inh 2%, CHX counter 9.1*, Shiga toxin inh 23 and Giardia FBPA inh 10%.
`O=C(CCc1nnc(C2CCCCC2)o1)N1CCN(C2CCCCC2)CC1` gave Tb PYK inh -2%, LmPK inhibitor -10%, RE007 growth inh 2%, CHX counter -2, Shiga toxin inh -5 and Giardia FBPA inh 3%.
`Cc1cccc(NC(=O)CSc2nc3ccccc3nc2N2CCOCC2)c1C` gave Tb PYK inh -2%.
Cc1cccc(-n2nnc(C(=O)NCc3ccco3)c2N)c1 was read as Tb PYK inh -15%, LmPK inhibitor 0%, RE007 growth inh 20%, CHX counter 21*, Shiga toxin inh 38* and Giardia FBPA inh -4%.
For CCOC(=O)Cc1csc(NC(=O)CN2CCCCC2)n1 the results were Tb PYK inh -6%, LmPK inhibitor -1%, RE007 growth inh 22%, CHX counter -4, Shiga toxin inh -15 and Giardia FBPA inh inconclusive.
`Oc1cccc2ccc(/C=C/c3ccccc3Br)nc12` gave Tb PYK inh -6%, LmPK inhibitor -9%, RE007 growth inh -14%, CHX counter 62*, Shiga toxin inh 83* and Giardia FBPA inh 29%.
For Cc1ccc(Cl)cc1N1CCN(C(=O)CCCCCn2c(=O)[nH]c3ccccc3c2=O)CC1 the results were Tb PYK inh 0%.
`O=C(NN=C1CCCCCC1)c1cccs1` gave Tb PYK inh 4%, LmPK inhibitor -3%, RE007 growth inh 5%, CHX counter 61*, Shiga toxin inh 92* and Giardia FBPA inh -12%.
Screening O=C1/C(=C/c2ccc(Cl)cc2)SC(=S)N1CCC(=O)N1CCCCC1CCO (stereo unspecified) returned Tb PYK inh -7%, LmPK inhibitor -7%, RE007 growth inh -13%, CHX counter -18 and Shiga toxin inh 7.
`CCOc1cc(NC(=O)c2ccco2)c(OCC)cc1NC(=O)c1ccco1` gave Tb PYK inh 1%, LmPK inhibitor -10%, RE007 growth inh 12%, CHX counter -6 and Shiga toxin inh -7.
CCOC(=O)c1csc(NC(=O)c2ccc3c(c2)OCCO3)n1 was read as Tb PYK inh 12%, LmPK inhibitor 0%, RE007 growth inh -18%, CHX counter 51* and Shiga toxin inh 127*.
Cc1ccccc1NC(=S)NC(=O)C1CCCCC1 was read as Tb PYK inh -8%, LmPK inhibitor -8%, RE007 growth inh -25%, CHX counter 19* and Shiga toxin inh 45.
Screening COc1ccc(C(=O)/C=C/c2ccccc2)cc1 returned Giardia FBPA inh -2%.
For O=C1/C(=C/c2ccc(O)c(O)c2)Oc2ccccc21 the results were CHX counter 35*, Shiga toxin inh 77* and Giardia FBPA inh inconclusive.
COc1ccc(Br)cc1CNC(=O)CN1C(=O)c2cccnc2Oc2ccc(C)cc21 was read as Tb PYK inh -3%[15.4 µM].
CC(=O)N1CCN(Cc2nc3cc(NC(=O)c4ccccc4Cl)ccc3n2C)CC1 was read as Tb PYK inh 2%, LmPK inhibitor 0%, RE007 growth inh 2%, CHX counter -5, Shiga toxin inh -3 and Giardia FBPA inh 5%.
`O=C(O)c1ccccc1N/C=C\[N+](=O)[O-]` gave Tb PYK inh -19%, LmPK inhibitor -1%, RE007 growth inh -25%, CHX counter -5, Shiga toxin inh 29 and Giardia FBPA inh inconclusive.
Screening C/C(N)=C(/C#N)C(=O)COC(=O)c1cc2c(s1)CCCC2 returned Tb PYK inh -16%, LmPK inhibitor 13%, RE007 growth inh 6%, CHX counter 35*, Shiga toxin inh 60* and Giardia FBPA inh 0%.
For COc1ccc(CC(=O)n2nc(-c3ccc(Cl)cc3)nc2NCc2ccco2)cc1 the results were Tb PYK inh 4%, LmPK inhibitor 1%, RE007 growth inh -16%, CHX counter 23*, Shiga toxin inh 63 and Giardia FBPA inh -1%.
Screening COCn1c(COc2ccc3ccccc3c2)nc2ccccc21 returned Tb PYK inh 1%, LmPK inhibitor 0%, RE007 growth inh -24%, CHX counter 22*, Shiga toxin inh 77* and Giardia FBPA inh -5%.
Screening CC(C)(C)NC(=O)c1ccc2c(c1)C(=O)N(C1CCCCC1)C2=O returned Tb PYK inh -6%, LmPK inhibitor -1%, RE007 growth inh -4%, CHX counter 48*, Shiga toxin inh 80* and Giardia FBPA inh 10%.
Screening Cc1nc2nc(-c3ccco3)nn2c(C)c1Cl returned Tb PYK inh 1%, LmPK inhibitor -14%, RE007 growth inh -16%, CHX counter 14*, Shiga toxin inh 8 and Giardia FBPA inh 0%.
Screening O=C(NCc1ccco1)c1cc([N+](=O)[O-])ccc1N1CCOCC1 returned Tb PYK inh -4%, LmPK inhibitor 0%, RE007 growth inh -1%, CHX counter -2, Shiga toxin inh -9 and Giardia FBPA inh -5%.
